Consider 108 sequences from PubChem BioAssay AID1508600 (Functional Genomics Laboratory (NCATS/FGL), 2020).

In all, about 53,000 sequences went through this assay and about 3,700 (7%) were called active. This excerpt belongs to a sample that is enriched for actives. A number with no mark means an inactive call.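 The calls were made as follows: active = gene knockdowns whose robust z-score for IL-1 alpha signal is at least 2 or at most -2, so actives lie on both sides; inactive = the rest.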

The nature of this test: Components of the Cytosolic LPS Sensing Pathway: Gene Identification via Genome-wide siRNA Screen.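 Also: robust z of the log signal after scaling to non-targeting control siRNA wells of the plate.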 To be noted: RAW264.7 macrophages, IL-1a HTRF, actives lie on both sides, screened at 100 nM (by protocol), cells primed 5 h with Pam3CSK4 first. The method, boiled down: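 Cells (RAW264.7, 1×10^4 per well) were transfected with siRNA at 100 nM and cultured 48h at 37 degrees C. Pam3CSK4 was added for 5 hours; LipidA transfection followed for 24 hour. IL-1a was then measured by HTRF.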
A general note: TR-FRET usually uses a lanthanide donor and a delayed reading to cut background.
With GCUUAUAAUGGCAAUAUUGTT against Nvl, the z-score is 0.275.

For GGAAUUCUGACGUGAAGAATT against Olfr13, the z-score is -0.987.

Take GGAUAUGGUUAAAGCCAAATT against Zg16: the z-score is -0.172.

For GGAUACCAUCAUUGAUGUCTT against Dmap1, the z-score is -2.29 (active).

In the case of GCCUAUAAGGAAUAACAAGTT against Cerkl, the z-score is 1.27.

Regarding GGGUUACCAGACUAACAAATT against Stfa3, the z-score is 0.763.

Regarding GGGAGCAAAUUAGAGAAAUTT against Gsk3b, the z-score is 0.884.

On to GGUUUGAAGAUGAUGCCUCTT against Nfkbil1, for which the z-score was -0.848.

GGACAGCAGCAACAACAUCTT against Dnase1l3: the z-score was -2.04 (active).

In the case of GCUACUCCAUUUACAUCUATT against H2bc1, the z-score was -0.122.

Regarding GGAUAAAGAAGGACUCAAATT against Tpbpb, the z-score was -2.16 (active).

Regarding GCAUACGUGUUCAAUGGUGTT against Ppef2, the z-score is -0.541.

As for GCAGUAAGCUUUUGCUAAATT against Zfp334, the z-score was 1.26.

As to GGUAAUGAAUAGGAAACUCTT against Ostm1, the z-score is -0.773.

On to GGACUUUUCAUUUGAAGCATT against Gar1, for which the z-score is 1.03.

In the case of GGUUUUUCGAGUUUUUUCUTT against Msx1, the z-score is 1.06.

Regarding CGCAACCUGUCACAUAAUATT against Bmpr2, the z-score was -0.238.

With GGGCUGAUGUGGGCUAAAUTT against Tmem38a, the z-score is 2.47 (active).

With GGUCACCCUCAAGUACCCUTT against Thop1, the z-score was -0.188.

As for GGAACUUUUUAAGAUGCGUTT against Ranbp1, the z-score is -0.36.

Take GCGUAACGCAGCAGCUAAGTT against Tarbp2: the z-score is -3.01 (active).

As for CCAAGAGAUUGCUAAUUGCTT against Runx1t1, the z-score was -0.695.

Regarding GGCCAAAGUCGAAUCAUAUTT against Prmt2, the z-score is -0.252.

With GGAGGUGAAAGGCAAAACUTT against Poldip2, the z-score is -0.122.

Regarding GGUAUCAUUUACUUUGAACTT against Gtf2f2, the z-score was -0.0825.

As for GCCACUGGAGUAUAGCCAGTT against Pcnx3, the z-score is 0.019.

Consider CCCUGGGUGUACAAGUCCUTT against Slc25a41, for which the z-score was -0.084.

On to GGAAGGGUAAAUUUAGAAGTT against Arrdc3, for which the z-score was 2.83 (active).

For GGCCAUUUACAAGAUGGUUTT against Hpca, the z-score was -0.619.

GGUGUUUUCCAACAUCCUCTT against Ccrl2: the z-score was 3.06 (active).

Take GGACAGAUAGGAUUAGAGATT against Igfbp5: the z-score was 0.215.

GGGCUACACUUCUGUCUACTT against Nanos3: the z-score is -1.26.

GGCACAGAGAUUGAAGAUCTT against Sry: the z-score was 2.04 (active).

Regarding CGAUUCAAGGUAACAUAGATT against Esrrg, the z-score was 1.66.

Turning to GGACAUUUAUCCCAUGACATT against Coro2b, the z-score was 0.814.

Regarding GGAGAAGCUCUUAAAGAAATT against Traf3ip3, the z-score is 0.959.

GUGAAGGCCCAUGGCAAGATT against Hbb-b1: the z-score was -0.235.

For GGAUUGAAAGCUACUCGUGTT against Maf1, the z-score was 0.533.

Take GAGUUGUACUCUUCACUAUTT against Olfr497: the z-score is -2.6 (active).

For CCUUUUAGUGAAAAUAGCATT against A430010J10Rik, the z-score was -0.924.

GGUGGAAUUUUCAACUUACTT against Nkx3-1: the z-score was 5.36 (active).

Take CCUUGUCGAGCACAUGAGATT against Zfp69: the z-score was 0.0825.

With CCUAGACAAAGUUUCAAACTT against Xrcc4, the z-score is -0.662.

Turning to GGAUCAGUACCCGUAUUUGTT against Plin2, the z-score was -2.38 (active).

For GGAUCAAGUGGCUGAUUUGTT against Ube2t, the z-score is -0.457.

With GGAAACCAUCUUUGAACUUTT against Specc1l, the z-score was 0.54.

In the case of GGACAUUGUCACAUCAUUCTT against Slc2a6, the z-score was 1.64.

For GGUCCAUAACUUGUGUGCUTT against 3300002I08Rik, the z-score is -0.462.

Consider GGGCUAAUGAGAUAGGUUUTT against Slc19a2, for which the z-score is 2.18 (active).

Consider GGAUGGCAGCUUUGACCUUTT against Cdc42ep2, for which the z-score is 0.566.

Regarding GGUAGAGAAUUGAAACCUATT against Klhdc10, the z-score was -0.776.

Consider GGCAUUAAAGACCUGUUAATT against Kpnb1, for which the z-score is -0.887.

As to GCAAAACCCAACAACUCUGTT against Lig3, the z-score is 1.05.

GGUGGUCCUGGAUCUUUAUTT against Spon2: the z-score is -0.986.

Consider GGAAGAGAGCAGAAAGAAGTT against Trim35, for which the z-score was -0.135.

In the case of GGAUCAAUGGUGUCUUUGUTT against Pdzk1, the z-score is -2.2 (active).

Consider GGCUCCUCAUUACCUCUACTT against Rrp7a, for which the z-score is 0.233.

Regarding GGUGAUUUUCGAUAUACACTT against Dclre1b, the z-score was 0.257.

Consider GGGUUAAACCACAUAUCCATT against Spata9, for which the z-score is -1.06.

On to GCACCGAGUGGAAUAAUCATT against Lrp12, for which the z-score is 3.44 (active).

As for GGAAGAAAAUCUUGAAGCATT against Ddx51, the z-score was -0.232.

Turning to GGUUACUCCUUUUUCAAUGTT against Elf5, the z-score was -0.636.

Turning to GCGGUUUGUCUUCAACAAGTT against Il1b, the z-score was 0.22.

On to GAUUUGGUGUCUGCCGAGATT against Prrt1, for which the z-score was 1.73.

GCACUGUAUUCUUGAGCACTT against 1700020L24Rik: the z-score is 2.06 (active).

GCCAGUUAUCACUUAACCCTT against Cmc1: the z-score is -0.514.

With GGAGAGGAGACACAUCAGUTT against Gnpat, the z-score is -0.067.

As to GGAAAUCCAUCGUUAUUCUTT against Abca8a, the z-score was 2.08 (active).

For GGUUUUCCAUCUCCUCCAGTT against Klrc1, the z-score is 0.789.

GGAUGGACAUCCAAGCAGGTT against Fabp9: the z-score was -1.97.

Take GGACCUGAACAAUAAGGUUTT against Tagap: the z-score was -1.78.

CGGUAUGAGUAGGAUCUCCTT against Cd83: the z-score is -0.577.

In the case of GCAAGGUGACAUCAGAAGUTT against Flot2, the z-score is -0.709.

On to GGAAAGAGCUUUUUAUUGUTT against Zfp235, for which the z-score is 0.145.

For the sequence GGUAAUGAUACCUUGAAUGTT against H60a, the z-score was 2.11 (active).

For GGAGACAACUGUCAAGCUGTT against Igdcc4, the z-score was -0.0921.

CGACAACAUUUUCCUGUCATT against Serpinc1: the z-score was -2.07 (active).

For CCACUUAAAAUUCAUUCCUTT against Arl6ip1, the z-score is -0.21.

For GGGUCAGAUUUUCAAUGUCTT against Bmpr1b, the z-score was 0.8.

For GCUGAUUUCAUUGCAUCCGTT against Olfr483, the z-score was 2.12 (active).

As for CCAUGAGUAUCAAGUCAAUTT against Septin9, the z-score is 1.14.

On to GGAAGACAAUGAUGAUGUUTT against Clns1a, for which the z-score was -1.82.

GGUACCUCUUCUCCUAAAGTT against Vps16: the z-score is 0.106.

Regarding GCAUCUACCAUGGAAAUAUTT against Clcn7, the z-score is 0.053.

As to GGCCCAAGAGCAUUCUGGATT against Slc25a19, the z-score was 0.552.

For GGUACAUAUGUGAUGACCGTT against Cdh4, the z-score is -0.289.

In the case of GUAUUUUACACUCUUGUGGTT against Olfr898, the z-score was -2.31 (active).

For “GGCUGAAGAGAUUGUCAAUTT against Aars”, the z-score was -0.392.

On to CCACUCCCAUAAGGGCUAUTT against Smo, for which the z-score is -0.144.

For CCUAAACCCAUUCCAGUCUTT against Dpm3, the z-score is 0.104.

With CCAGUUUGGUAAUCAUGAATT against Cyb561d2, the z-score is -0.244.

With GGUCAAGACGGUCUACCGATT against Rab3d, the z-score is -0.571.

In the case of GGAAAGAAGGACAUGUUGCTT against Fbxo2, the z-score was -1.22.

With CCGAACAGAGGAAGAAGGCTT against Olfr816, the z-score was 0.281.

As for GGGCAAAAUAUAGCAAUGATT against Vmn1r233, the z-score was -2.11 (active).

With GCUUCUUCCUUAGAUGGCATT against Kcnb1, the z-score is -1.32.

Turning to GGAGAUAAUAAUGAAGUCGTT against Sec11c, the z-score is 0.353.

In the case of UGGAAGCCUUAUGCCGUCUTT against Gpr31b, the z-score is 0.895.

In the case of GGAGUAUUCAACAUUUGUATT against Trim11, the z-score was -0.523.

“GGGUUUCCACAGACAAUGUTT against V1rg10”: the z-score is -0.837.

Regarding GGUGUUGCUUAUCAUCGGCTT against Mrgprh, the z-score is -2.03 (active).

As to GGAUCAGGAUUUAAUGAAUTT against Zc2hc1a, the z-score is -1.13.

For GGACGGAGGAUUCUGAAACTT against Prepl, the z-score was 2.42 (active).

Consider CGAAGAUUACCUUUCAAGATT against St6galnac3, for which the z-score is 0.371.

As to GGACCAAUGUUUUCUUCCUTT against Gngt2, the z-score was 0.773.

For the sequence GGACGUGCUCAAGUUCAUCTT against Ift172, the z-score is 0.519.

Consider CCCAUGUCGUGACAUCACATT against Slc26a7, for which the z-score was -2.93 (active).

In the case of AUUUCUGUAAGGCAAAUGUTT against Olfr970, the z-score is -0.454.
